Test results published in the supplement of paper PMC3150612.
± gives the standard deviation of the averaged measurements.

How the values were obtained:
Drosophila melanogaster [1] = experiment: olfactory response index (dipstick assay) (fraction of flies (RI; 1 aversion, 0.5 indifferent, 0 attraction)); higher = stronger aversion to the odorant; conditions: odorant concentration: 1% v/v, male
Drosophila melanogaster [2] = experiment: as above; conditions: odorant concentration: 1% v/v, female
[3] = genotype (tubulin-GAL4 x UAS-RNAi line; control = progenitor): A5
[4] = genotype (tubulin-GAL4 x UAS-RNAi line; control = progenitor): control
[5] = genotype (tubulin-GAL4 x UAS-RNAi line; control = progenitor): obp 18a
[6] = genotype (tubulin-GAL4 x UAS-RNAi line; control = progenitor): obp 22a
[7] = genotype (tubulin-GAL4 x UAS-RNAi line; control = progenitor): obp 28a
[8] = genotype (tubulin-GAL4 x UAS-RNAi line; control = progenitor): obp 56a
[9] = genotype (tubulin-GAL4 x UAS-RNAi line; control = progenitor): obp 56c
[10] = genotype (tubulin-GAL4 x UAS-RNAi line; control = progenitor): obp 56f
[11] = genotype (tubulin-GAL4 x UAS-RNAi line; control = progenitor): obp 57a
[12] = genotype (tubulin-GAL4 x UAS-RNAi line; control = progenitor): obp 57b
[13] = genotype (tubulin-GAL4 x UAS-RNAi line; control = progenitor): obp 58c
[14] = genotype (tubulin-GAL4 x UAS-RNAi line; control = progenitor): obp 59a
[15] = genotype (tubulin-GAL4 x UAS-RNAi line; control = progenitor): obp 83a
[16] = genotype (tubulin-GAL4 x UAS-RNAi line; control = progenitor): obp 83c
[17] = genotype (tubulin-GAL4 x UAS-RNAi line; control = progenitor): obp 93a
[18] = genotype (tubulin-GAL4 x UAS-RNAi line; control = progenitor): obp 99b
[19] = genotype (tubulin-GAL4 x UAS-RNAi line; control = progenitor): obp 56h
[20] = genotype (tubulin-GAL4 x UAS-RNAi line; control = progenitor): obp 58b

## CC(=O)OCCC(C)C [isoamyl acetate]
Drosophila melanogaster [1]; [3]
  olfactory response index: 0.156 ± 0.046
Drosophila melanogaster [1]; [4]
  olfactory response index: 0.228 ± 0.095
Drosophila melanogaster [1]; [5]
  olfactory response index: 0.362 ± 0.29
Drosophila melanogaster [1]; [6]
  olfactory response index: 0.238 ± 0.1
Drosophila melanogaster [1]; [7]
  olfactory response index: 0.237 ± 0.067
Drosophila melanogaster [1]; [8]
  olfactory response index: 0.419 ± 0.15
Drosophila melanogaster [1]; [9]
  olfactory response index: 0.373 ± 0.16
Drosophila melanogaster [1]; [10]
  olfactory response index: 0.58 ± 0.23
Drosophila melanogaster [1]; [11]
  olfactory response index: 0.192 ± 0.015
Drosophila melanogaster [1]; [12]
  olfactory response index: 0.215 ± 0.071
Drosophila melanogaster [1]; [13]
  olfactory response index: 0.173 ± 0.11
Drosophila melanogaster [1]; [14]
  olfactory response index: 0.629 ± 0.17
Drosophila melanogaster [1]; [15]
  olfactory response index: 0.339 ± 0.15
Drosophila melanogaster [1]; [16]
  olfactory response index: 0.321 ± 0.13
Drosophila melanogaster [1]; [17]
  olfactory response index: 0.343 ± 0.14
Drosophila melanogaster [1]; [18]
  olfactory response index: 0.23 ± 0.083
Drosophila melanogaster [1]; [19]
  olfactory response index: 0.348 ± 0.16
Drosophila melanogaster [2]; [3]
  olfactory response index: 0.442 ± 0.16
Drosophila melanogaster [2]; [4]
  olfactory response index: 0.707 ± 0.066
Drosophila melanogaster [2]; [5]
  olfactory response index: 0.34 ± 0.095
Drosophila melanogaster [2]; [6]
  olfactory response index: 0.625 ± 0.1
Drosophila melanogaster [2]; [7]
  olfactory response index: 0.488 ± 0.25
Drosophila melanogaster [2]; [8]
  olfactory response index: 0.665 ± 0.19
Drosophila melanogaster [2]; [9]
  olfactory response index: 0.832 ± 0.067
Drosophila melanogaster [2]; [10]
  olfactory response index: 0.497 ± 0.18
Drosophila melanogaster [2]; [11]
  olfactory response index: 0.465 ± 0.13
Drosophila melanogaster [2]; [12]
  olfactory response index: 0.583 ± 0.29
Drosophila melanogaster [2]; [20]
  olfactory response index: 0.364 ± 0.2
Drosophila melanogaster [2]; [13]
  olfactory response index: 0.471 ± 0.14
Drosophila melanogaster [2]; [14]
  olfactory response index: 0.733 ± 0.07
Drosophila melanogaster [2]; [15]
  olfactory response index: 0.594 ± 0.099
Drosophila melanogaster [2]; [16]
  olfactory response index: 0.6 ± 0.054
Drosophila melanogaster [2]; [17]
  olfactory response index: 0.702 ± 0.097
Drosophila melanogaster [2]; [18]
  olfactory response index: 0.499 ± 0.14
Drosophila melanogaster [2]; [19]
  olfactory response index: 0.659 ± 0.12

## CCc1cnccn1 [2-ethylpyrazine]
Drosophila melanogaster [1]; [3]
  olfactory response index: 0.416 ± 0.069
Drosophila melanogaster [1]; [4]
  olfactory response index: 0.118 ± 0.067
Drosophila melanogaster [1]; [5]
  olfactory response index: 0.0666 ± 0.045
Drosophila melanogaster [1]; [6]
  olfactory response index: 0.0894 ± 0.038
Drosophila melanogaster [1]; [7]
  olfactory response index: 0.472 ± 0.092
Drosophila melanogaster [1]; [8]
  olfactory response index: 0.194 ± 0.068
Drosophila melanogaster [1]; [9]
  olfactory response index: 0.206 ± 0.11
Drosophila melanogaster [1]; [10]
  olfactory response index: 0.247 ± 0.11
Drosophila melanogaster [1]; [11]
  olfactory response index: 0.114 ± 0.085
Drosophila melanogaster [1]; [12]
  olfactory response index: 0.0743 ± 0.059
Drosophila melanogaster [1]; [13]
  olfactory response index: 0.144 ± 0.016
Drosophila melanogaster [1]; [14]
  olfactory response index: 0.385 ± 0.17
Drosophila melanogaster [1]; [15]
  olfactory response index: 0.221 ± 0.036
Drosophila melanogaster [1]; [16]
  olfactory response index: 0.167 ± 0.082
Drosophila melanogaster [1]; [17]
  olfactory response index: 0.342 ± 0.071
Drosophila melanogaster [1]; [18]
  olfactory response index: 0.146 ± 0.061
Drosophila melanogaster [1]; [19]
  olfactory response index: 0.319 ± 0.058
Drosophila melanogaster [2]; [3]
  olfactory response index: 0.581 ± 0.074
Drosophila melanogaster [2]; [4]
  olfactory response index: 0.524 ± 0.027
Drosophila melanogaster [2]; [5]
  olfactory response index: 0.393 ± 0.2
Drosophila melanogaster [2]; [6]
  olfactory response index: 0.435 ± 0.1
Drosophila melanogaster [2]; [7]
  olfactory response index: 0.581 ± 0.0069
Drosophila melanogaster [2]; [8]
  olfactory response index: 0.409 ± 0.078
Drosophila melanogaster [2]; [9]
  olfactory response index: 0.497 ± 0.13
Drosophila melanogaster [2]; [10]
  olfactory response index: 0.568 ± 0.16
Drosophila melanogaster [2]; [11]
  olfactory response index: 0.304 ± 0.2
Drosophila melanogaster [2]; [12]
  olfactory response index: 0.4 ± 0.14
Drosophila melanogaster [2]; [20]
  olfactory response index: 0.256 ± 0.14
Drosophila melanogaster [2]; [13]
  olfactory response index: 0.419 ± 0.22
Drosophila melanogaster [2]; [14]
  olfactory response index: 0.638 ± 0.033
Drosophila melanogaster [2]; [15]
  olfactory response index: 0.567 ± 0.092
Drosophila melanogaster [2]; [16]
  olfactory response index: 0.522 ± 0.12
Drosophila melanogaster [2]; [17]
  olfactory response index: 0.552 ± 0.076
Drosophila melanogaster [2]; [18]
  olfactory response index: 0.159 ± 0.089
Drosophila melanogaster [2]; [19]
  olfactory response index: 0.492 ± 0.14

## CC(=O)c1ccccc1 [acetophenone]
Drosophila melanogaster [1]; [3]
  olfactory response index: 0.629 ± 0.048
Drosophila melanogaster [1]; [4]
  olfactory response index: 0.394 ± 0.035
Drosophila melanogaster [1]; [5]
  olfactory response index: 0.26 ± 0.13
Drosophila melanogaster [1]; [6]
  olfactory response index: 0.231 ± 0.17
Drosophila melanogaster [1]; [7]
  olfactory response index: 0.419 ± 0.18
Drosophila melanogaster [1]; [8]
  olfactory response index: 0.275 ± 0.14
Drosophila melanogaster [1]; [9]
  olfactory response index: 0.265 ± 0.077
Drosophila melanogaster [1]; [10]
  olfactory response index: 0.655 ± 0.15
Drosophila melanogaster [1]; [11]
  olfactory response index: 0.332 ± 0.051
Drosophila melanogaster [1]; [12]
  olfactory response index: 0.318 ± 0.13
Drosophila melanogaster [1]; [13]
  olfactory response index: 0.578 ± 0.18
Drosophila melanogaster [1]; [14]
  olfactory response index: 0.533 ± 0.14
Drosophila melanogaster [1]; [15]
  olfactory response index: 0.745 ± 0.16
Drosophila melanogaster [1]; [16]
  olfactory response index: 0.066 ± 0.075
Drosophila melanogaster [1]; [17]
  olfactory response index: 0.242 ± 0.12
Drosophila melanogaster [1]; [18]
  olfactory response index: 0.326 ± 0.023
Drosophila melanogaster [1]; [19]
  olfactory response index: 0.657 ± 0.11
Drosophila melanogaster [2]; [3]
  olfactory response index: 0.747 ± 0.024
Drosophila melanogaster [2]; [4]
  olfactory response index: 0.69 ± 0.11
Drosophila melanogaster [2]; [5]
  olfactory response index: 0.588 ± 0.13
Drosophila melanogaster [2]; [6]
  olfactory response index: 0.67 ± 0.066
Drosophila melanogaster [2]; [7]
  olfactory response index: 0.656 ± 0.078
Drosophila melanogaster [2]; [8]
  olfactory response index: 0.503 ± 0.066
Drosophila melanogaster [2]; [9]
  olfactory response index: 0.602 ± 0.057
Drosophila melanogaster [2]; [10]
  olfactory response index: 0.801 ± 0.055
Drosophila melanogaster [2]; [11]
  olfactory response index: 0.668 ± 0.1
Drosophila melanogaster [2]; [12]
  olfactory response index: 0.629 ± 0.053
Drosophila melanogaster [2]; [20]
  olfactory response index: 0.621 ± 0.061
Drosophila melanogaster [2]; [13]
  olfactory response index: 0.562 ± 0.14
Drosophila melanogaster [2]; [14]
  olfactory response index: 0.717 ± 0.05
Drosophila melanogaster [2]; [15]
  olfactory response index: 0.45 ± 0.15
Drosophila melanogaster [2]; [16]
  olfactory response index: 0.631 ± 0.082
Drosophila melanogaster [2]; [17]
  olfactory response index: 0.69 ± 0.067
Drosophila melanogaster [2]; [18]
  olfactory response index: 0.376 ± 0.15
Drosophila melanogaster [2]; [19]
  olfactory response index: 0.489 ± 0.037
